# A selection follows.
# 14-3-3g Raf = 14-3-3 gamma protein interaction modulation; P61981; FP, 14-3-3gamma / TMR-pS259-Raf peptide binding; inhibition, % at 40 µM; actives 0.19% (n = 160,000); in the data active means inhibition above about 30%;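 further: 0% = protein plus tracer without compound and 100% = blank with tracer alone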
# Target sequence (P61981 whole entry, looked up): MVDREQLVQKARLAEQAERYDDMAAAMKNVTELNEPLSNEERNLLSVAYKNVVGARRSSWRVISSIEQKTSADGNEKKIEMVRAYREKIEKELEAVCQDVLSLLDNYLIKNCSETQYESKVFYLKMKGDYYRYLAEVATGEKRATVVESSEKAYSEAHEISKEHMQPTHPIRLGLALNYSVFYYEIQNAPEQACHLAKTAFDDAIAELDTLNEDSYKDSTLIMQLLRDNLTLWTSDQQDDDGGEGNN
# * hit, by the source's call.
SMILES,14-3-3g Raf
CCCCCn1c2ccccc2c2nc3ccccc3nc21,-3
Cc1cc(O)c(C=Nc2ccc(C(=O)O)cc2)c(C)c1Cl,3
COc1cccc(CNC(=O)c2cnn3c(C)c(Cc4ccccc4)c(C)nc23)c1,-7
O=C(CCNS(=O)(=O)c1ccc(Cl)cc1)NCc1cccnc1,-3
CCOc1ccccc1C(=O)Nc1c2c(nn1-c1ccc(F)cc1)CSC2,-11
O=C(O)C1CCCCN1S(=O)(=O)c1ccc(Cl)cc1 (stereo unspecified),-12
CCCS(=O)(=O)N1CCC(C(=O)NCc2ccc(C)cc2)CC1,-1
Cc1ccc(C2CC(c3cccs3)=NN2C(=O)CS(=O)(=O)c2cn(C)c3ccccc23)cc1 (stereo unspecified),-23
